The campaign covered roughly 69,000 compounds. About 8,600 (12%) showed an effect of 50% or more. Many of the other results were omitted from the sample, so strong results are more common in it than they were.
These compounds were tested on Plasmodium berghei (assay: Screen against P. berghei liver stage (PbLuc), transformed with Luciferase, at 10uM). Settings: tested at 10 uM.
Assay type: functional, HepG2

| Structure (SMILES) | INHIBITION |
| --- | --- |
| CC(C)CCNC(=O)c1sccc1N(C)S(=O)(=O)c1ccccc1 | 0% |
| Cc1nc(CN2CCN(C(=O)NC(C)Cn3ccnc3)CC2)cs1 (stereo unspecified) | -28.2% |
| Cc1cc(C2CCCN(Cc3noc(Cc4ccccc4)n3)C2)n[nH]1 (stereo unspecified) | -10.8% |
| Cc1nc(CN2CCCC(Cn3cc(CCO)nn3)C2)c[nH]1 (stereo unspecified) | 18.5% |
| CC(C)CCN1CCc2c(C(=O)N(C)Cc3ccccn3)nn(C)c2C1 | 48.2% |
| COc1nsc2nc(C3CCCN3c3ncccn3)ccc12 (stereo unspecified) | 25.49% |
| COCC(=O)NC(C)c1cccc(Br)c1 (stereo unspecified) | -60.9% |
| Cc1nc2sccn2c1CNc1cc(C(=O)O)ccc1F | -15.7% |
| CC1CCN(S(=O)(=O)N2CCCN(CC3CCCO3)CC2)CC1 (stereo unspecified) | 38% |
| COC1COC2(CCN(Cc3ccccc3F)CC2)C1 (stereo unspecified) | 3.25% |
| CN1CC2(CCN(Cc3cccnc3)CC2)c2cccc(F)c21 | -16.9% |
| CC(C)CNC(=O)c1nnsc1-c1ccccc1 | 2.69% |
| CS(=O)(=O)NCC1CCCN(C(=O)COCc2ccccc2)C1 (stereo unspecified) | 32.6% |
| O=C(NC1CCC1)[C@H]1C[C@H]2CN(C(=O)Nc3ccc(F)cc3)C[C@@H]1O2 | 1.9% |
| O=C1CC(NCc2cnc(N3CCCC3)nc2)CN1c1ccccc1 (stereo unspecified) | 43.9% |
| Cc1cc(C)n(CCCNC(=O)[C@@H](C)NC(=O)OC(C)(C)C)n1 | 15.8% |
| Cc1cc(N2CCC(NC(=O)CCC3CCCO3)CC2)nc(C)n1 (stereo unspecified) | 62.2% |
| Cc1ccc(CN2C[C@H]3CN(Cc4ccccc4Cl)CCN3C2=O)cc1 | -45.5% |
| O=C(CN1CCCC1c1noc(C2CC2)n1)N1CCc2ccccc21 (stereo unspecified) | 7.08% |
| CC(NCc1ccc(OCc2nccn2C)cc1)c1cccnc1 (stereo unspecified) | -63.6% |
| CCn1ccnc1CN1CCCC(CO)(Cc2cccc(Cl)c2)C1 (stereo unspecified) | 79.3% |
| O=C(c1ccnc(NC2CC2)c1)N1CCCC1c1cccc(Br)c1 (stereo unspecified) | -96.5% |
| COCCn1ccc(=O)c(OCC(=O)Nc2ccccc2)c1C | -93.2% |

| Structure (SMILES) | INHIBITION |
| --- | --- |
| COc1cccc(CNCC2CCN(CC(C)O)CC2)c1OC (stereo unspecified) | 7.85% |
| O=C(Cc1cccc(F)c1)NCCNc1ncccn1 | 37.4% |
| Cn1cccc1C(=O)N1CCCCC1c1ccn2ccnc2n1 (stereo unspecified) | -11.7% |
| NC(=O)c1cc2c(nc1CCOCc1ccccc1)CCC2 | 20.3% |
| CCN(C)C(=O)CCN(C)Cc1cnc(C)s1 | 50.4% |
| Cc1ccc(NS(=O)(=O)c2cccc(C#N)c2)c(CN(C)C)c1 | -0.613% |
| CN(c1ccncn1)C1CC2(CCN(C(=O)Cc3cccs3)C2)C1 (stereo unspecified) | 51.5% |
| O=C(c1ncccn1)N1C[C@@H]2CN(CC3CC3)CCO[C@@H]2C1 | 31.9% |
| CCC(C)N(Cc1cnc(NC(C)C)nc1)Cc1ccsc1 (stereo unspecified) | 30.4% |
| CNc1nc(CNC(=O)Nc2cccc(C)c2Cl)cs1 | -25.15% |
| CN1CCCC1c1ccc(C(=O)N2CCc3ccccc3C2)s1 (stereo unspecified) | 66.9% |
| CN(CCN1CCCC1=O)S(=O)(=O)CC1CCCC1 | 88% |
| FC(F)(F)c1cccc(-c2c[nH]c(C3CCCN3)n2)c1 (stereo unspecified) | -14.8% |
| COc1nn(C)c2c1CCCN(S(=O)(=O)c1cccc(C)c1)C2 | 80.2% |
| CN(C)Cc1cn2c(n1)CN(C1CCOC1)CC2 (stereo unspecified) | -4.32% |
| CN(Cc1ccccc1)S(=O)(=O)N1C[C@@H](C(=O)O)[C@H](C2CC2)C1 | 61.8% |
| N#Cc1ccc(NC(=O)N2CCCCC2CN2CCCC2=O)cc1 (stereo unspecified) | 44.9% |
| O=C1N(c2ccsc2)CCC12CCCN(Cc1cccnc1)C2 (stereo unspecified) | -18.2% |
| Cc1cnn(CC2CCCN2Cc2nnc(-c3ccccc3)o2)c1 (stereo unspecified) | 40.9% |
| CCN(CC)CC(=O)N1CCN(CCc2ccncc2)CC1 | 52.6% |
| CCO[C@@H]1CN(S(=O)(=O)c2cn(C)cn2)[C@@H]2CCCO[C@@H]21 | 2.79% |
| Cc1cnn(CC2CCCCN2C(=O)CC(F)(F)F)c1 (stereo unspecified) | 9.14% |
| O=C(NCc1cccc(F)c1)N1CCc2ncnc(NC3CC3)c2CC1 | 16.8% |

| Structure (SMILES) | INHIBITION |
| --- | --- |
| CN(C)C(=O)N1CCC2(CCCN(c3ncccn3)C2)C1 (stereo unspecified) | 11.5% |
| COc1ccccc1CNC(=O)C(C)n1cc2c(n1)c(C)nn2C (stereo unspecified) | 21.7% |
| CNC(=O)c1ccc(CNC(=O)NCCN(C)C2CCCC2)cc1 | -2.53% |
| Fc1ccc(CNCCn2cccn2)c(Cl)c1 | 64.1% |
| Cc1ccnn1CCC(=O)N1CCOC(CCc2ccccc2)C1 (stereo unspecified) | 44.3% |
| CC(C)CN1CC2(CCN(C(=O)C(O)c3cccc(Cl)c3)CC2)CC1=O (stereo unspecified) | -28.9% |
| CCc1ncc(CNCc2cccnc2N(C)C)cn1 | -0.29% |
| Cc1n[nH]c(C)c1CCC(=O)NCC1CCOc2ccccc2C1 (stereo unspecified) | 49.9% |
| CC(=O)NCC(=O)N1CCC2(COCc3c(C)nc(N(C)C)nc32)C1 (stereo unspecified) | -13.2% |
| CN(Cc1cncnc1)[C@@H]1CN(C(=O)c2ccco2)[C@@H]2CCCO[C@H]12 | 26.7% |
| Cc1cc(=O)n(CC(=O)NCC2CCCO2)c(-c2cccc(Cl)c2)n1 (stereo unspecified) | 33.5% |
| O=C(NC[C@]12COC[C@H]1CN(CC1CCOCC1)C2)c1ccco1 | 3.11% |
| CS(=O)(=O)N[C@@H]1CN(C(=O)c2ccccn2)C[C@@H]2CCCO[C@@H]21 | 34.6% |
| Cc1cc(NC(=O)CN(c2ccccc2)C(C)C)on1 | 13% |
| CN1CCO[C@@H]2CN(C(=O)c3ccc4[nH]ccc4c3)CC[C@@H]2C1 | 43% |
| Cn1nc(C2CCCN(C(=O)Cc3ccsc3)C2)c2nccnc21 (stereo unspecified) | 48.3% |
| CN(C)c1ccc(CNC2=NCCCN2)cc1 | 75.8% |
| CCCc1ccc(N2CCN(Cc3nc4ccccc4n3C)CC2)cc1 | 25.8% |
| c1cnn(Cc2cn3c(n2)CN(Cc2nccs2)CC3)c1 | 16.6% |
| CN(Cc1cc(C(C)(C)C)n[nH]1)C(=O)CCC(=O)NC1CCCC1 | 32.1% |
| Cc1nn(C)c(C)c1CCC(=O)N1CCCC(n2cncn2)C1 (stereo unspecified) | 27.6% |
| CCN(CC1CN(CCc2ccccn2)CCO1)c1cccnn1 (stereo unspecified) | -14.2% |
| Cn1nc(C2CCN(C(=O)c3cnccn3)C2)cc1CCO (stereo unspecified) | 45.2% |

| Structure (SMILES) | INHIBITION |
| --- | --- |
| Cc1noc([C@@]23CCO[C@@H]2CCN(C(=O)c2cc(C)[nH]c2C)C3)n1 | 24.9% |
| O=S(=O)(CCNC1CCc2ncnn2C1)c1ccccc1 (stereo unspecified) | 20.6% |
| CSCCC(C)(O)CNS(=O)(=O)Cc1ccc(F)cc1 (stereo unspecified) | 44.9% |
| COC(C)(C)CNC(=O)N1CCCC1c1c(C)n[nH]c1C (stereo unspecified) | 82.2% |
| Cc1cc(-c2cc(N)c(=O)n(CC(=O)NC3CCCC3)n2)c(C)o1 | 18.27% |
| Cc1ccsc1C(=O)N1CCC(Nc2cccnc2)CC1 | -36.6% |
| O=C1NCCN1CCNc1cc(-c2ccncc2)nc2ccnn12 | -4.91% |
| COc1ccc(C(C)N2CCC(CO)CC2)cc1Cl (stereo unspecified) | 40.6% |
| Cc1cnc(CN2CCC(N(C)Cc3nnc(C)n3C)C2)cn1 (stereo unspecified) | 62.3% |
| Cc1cc(NCCNc2ncccc2C)n2nc(C)cc2n1 | 16% |
| COCCNc1nc(C2CCCC2)nc2c1CCNCC2 | -39.9% |
| Cc1[nH]c(=O)[nH]c(=O)c1CN1CCCC(CCc2ccc(F)c(F)c2)C1 (stereo unspecified) | 4.48% |
| O=C(Cn1cc(Cl)cn1)N1CCNC1=O | 45.9% |
| CNc1nc(CNC(=O)Nc2cccc(COCCOC(C)C)c2)cs1 | 52.4% |
| C[C@H](O)CNc1cc(-c2ccncc2)ncn1 | 54.5% |
| COc1ccccc1CN(CC1CCCO1)C(=O)c1csnn1 (stereo unspecified) | 18.4% |
| O=C(NCc1nnc2n1CCC2)N1CCC2(CCCCC2)CC1 | 75.7% |
| O=C(O)CCn1nc(C(F)(F)F)c(Cl)c1C1CC1 | 31.7% |
| CC(C(=O)NCCOc1ccc2c(c1)CCC2)n1cncn1 (stereo unspecified) | -81.3% |
| Cc1nccn1-c1ccc(CNS(=O)(=O)N2CCC(C)CC2)cn1 | 76% |
| O=C(Cc1ccccc1Cl)NCCN1CCC(c2cccs2)CC1 | 56.6% |
| CN1CC[C@H](c2nnc(-c3cncn3C)o2)C1 | 61.5% |
| OC1CCCN(Cc2cn(CC3CCN(C4CCSCC4)CC3)nn2)C1 (stereo unspecified) | 18.3% |

| Structure (SMILES) | INHIBITION |
| --- | --- |
| O=C(c1cnoc1)N1CCC[C@]2(C[C@H](Oc3ncccc3F)CO2)C1 | -28.2% |
| Cc1ccccc1-c1cncc(C2CCN(Cc3ccccn3)CC2)n1 | 19.6% |
| O=C(c1ccc(O)nc1)N1CCC(Nc2cccnn2)CC1 | 29.4% |
| Cc1c[nH]nc1C1CCCN(C(=O)Cn2cccn2)C1 (stereo unspecified) | 2.71% |
| COc1cccc(-c2nc3c([nH]2)CCNC3)c1F | 61% |
| CCN(Cc1cnn(C)c1)S(=O)(=O)N1CCCC1c1ccco1 (stereo unspecified) | 27.5% |
| CC(=O)N1CCCC1c1nccc(C)n1 (stereo unspecified) | 21.6% |
| Cn1cc(NS(=O)(=O)c2ccc3c(c2)CCCC3)ccc1=O | 81.1% |
| CCOc1cc(CN2CCCC2)ccc1Oc1cccc(C#N)n1 | 47.6% |
| O[C@@H]1CCN(CC2CCOC2)[C@H]1Cc1ccccc1 (stereo partly specified) | 46.7% |
| O=C1NCc2ccccc2CC12CCN(Cc1ccccc1Cl)CC2 | 36.6% |
| COc1c(C2CCCN2Cc2nc(-c3ccco3)no2)c(C)nn1C (stereo unspecified) | -21.8% |
| c1ccc(C2CN(c3ncnc4[nH]cnc34)CCO2)cc1 (stereo unspecified) | -66.9% |
| O=C1OCCN1Cc1nc(C2(c3ccc(F)cc3)CCOC2)no1 (stereo unspecified) | -73.4% |
| COCc1cn(CC2CCN(Cc3c(C)[nH]c4ccccc34)CC2)nn1 | 15.8% |
| Cc1noc(C)c1CNC(=O)Nc1ccc(N2CCSCC2)cc1 | 7.93% |
| Cc1nnc(NC(=O)CN(C)C2CCCN(c3cccnn3)C2)s1 (stereo unspecified) | 12.7% |
| Cc1c(COc2ccccc2)cccc1NC(=O)N1CC[C@H](O)C1 | 26.9% |
| CC(C)N1CCOC(Cc2nn3c(Cc4ccccc4)nnc3s2)C1 (stereo unspecified) | 45.5% |

From ChEMBL document CHEMBL4513216, “Probing the Open Global Health Chemical Diversity Library for Multistage-Active Starting Points for Next-Generation Antimalarials” (ACS Infect Dis, 2020)
